Screening data deposited in PubChem BioAssay by National Center for Advancing Translational Sciences (NCATS).
Shown are actives, neighbours in structure and some others; about 11% of the full set was active somewhere.
VACV Venus inh = inhibitors of vaccinia virus (Venus reporter) | AID 720580 | 330,000 compounds, 0.46% hits | Vaccinia virus Venus reporter expression, fluorescence | Potency, µM (titrated, usually from 36.5 µM), for the others: at the top dose activity change, negative = inhibition, usual class: inhibitors; calls by dose curve; tested in A549 cells; further: on the % scale 0 is the no-effect control and ±100 the full control effect; nearly all actives have a fitted effect of over 30% in size
VACV mCherry inh = inhibitors of vaccinia virus infection (mCherry reporter signal); Vaccinia virus mCherry reporter infection, fluorescence; Potency, µM (doses to about 36.5 µM), without a hit: at the highest dose activity change, negative = inhibition, most hits filed as inhibitors; 310,000 compounds, 0.63% hits; calls by dose curve; tested in A549 cells; further: on the % scale 0 is the no-effect control and ±100 the full control effect; nearly all actives have a fitted effect of over 35% in size
Pf growth 96h = inhibits malaria parasite growth, 96 h | 320,000 compounds, 6.9% hits | P. falciparum luciferase reporter growth, 96 h | Potency, µM (highest dose often 28.7 µM), inactives show at the highest dose activity change, negative = inhibition, usual class: inhibitors; further: on the % scale 0 is the no-effect control and ±100 the full control effect
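Readout is luminescence from an integrated firefly luciferase in P. falciparum. Red cells, 2% hematocrit and 0.05% parasitemia final, were cultured with compound through two parasite generations (96 hours) at 37 C, 5% CO2.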
HCV inhibitor = HCV inhibition. Huh7.5.1 HCVcc-Cre infection, luciferase reporter, 44 h. Potency, µM (titrated, usually from 41.8 µM), inactives show at the top dose activity change, negative = inhibition, usual class: inhibitors. 340,000 compounds, 3.4% hits. AID 651820; further: on the % scale 0 is the no-effect control and ±100 the full control effect
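1,000 cells/well; 4 h culture; + compound; + HCVcc-Cre (~0.5 moi); 44 h; luciferase substrate, RT 15 min; read 15 sec.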
Pf growth 48h = inhibits P. falciparum growth in the first generation, 48 h. P. falciparum luciferase growth in erythrocytes, 48 h. Potency, µM (top dose mostly 28.7 µM), without a hit: top-dose activity change, negative = inhibition, most hits filed as inhibitors. 310,000 compounds, 5.9% hits. AID 504832; further: on the % scale 0 is the no-effect control and ±100 the full control effect
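Here the parasites carry a stable luciferase gene and grow inside erythrocytes in Albumax-based RPMI medium with compound for one erythrocytic cycle. Activity is scored as loss of luminescent signal.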
NS1 function inh = influenza NS1 inhibition | Potency, µM (titrated, usually from 46.1 µM), for the others: at the top dose activity, positive = more growth | 270,000 compounds, 0.4% hits | AID 2326; calls by dose curve; further: actives are rising curves; nearly all actives have a fitted effect of over 50% in size
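A cell-based growth assay was used: compounds that relieve NS1-induced slow growth of budding yeast raise OD600. Assay medium was yeast nitrogen base with ammonium sulphate and -URA supplement, pH 6.0, with 2% galactose.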
The depositor's hits bear a star; [ ] = another dose, or the depositor's remark. Unless noted, the call rests on the fitted dose curve; in most records, active means well fitted inhibition curve with a large enough effect; inconclusive means small, poorly fitted or top-dose-only effect, or another doubt; inactive means no such curve, though single readings can be large or run the other way. Potency means the concentration at half of the fitted maximal effect.

For COc1cc(SC)ccc1C(=O)N1CCN(c2ccc(O)cc2)CC1 the results were Pf growth 96h -24%, HCV inhibitor -12% and Pf growth 48h -26%.
Cn1c(=O)cc(SCC(=O)Nc2ccc3c(c2)OCO3)c2ccccc21 was read as Pf growth 96h 2.9µM*, HCV inhibitor inconclusive, Pf growth 48h 31% and NS1 function inh 0%.
`COc1ccc(C(=O)NC2CCCc3ccccc32)cc1Br` (configuration not stated) gave VACV Venus inh inconclusive, VACV mCherry inh inconclusive, Pf growth 96h inconclusive, HCV inhibitor inconclusive, Pf growth 48h inconclusive and NS1 function inh -49%.
For N#Cc1nc(COc2ccccc2)oc1N1CCOCC1 the results were VACV Venus inh -7%, VACV mCherry inh -12%, Pf growth 96h inconclusive, HCV inhibitor inconclusive, Pf growth 48h 8% and NS1 function inh 1%.
`CCOc1ccc(N2C(=O)c3cccnc3C2=O)cc1` gave Pf growth 96h 1.9µM*, HCV inhibitor 0%, Pf growth 48h 44% and NS1 function inh -21%.
For CC(C)(C)C(=O)N1CCN(C(c2ccccc2)c2ccccc2)CC1 the results were VACV Venus inh -9%, VACV mCherry inh -16%, Pf growth 96h 10µM*, HCV inhibitor -22%, Pf growth 48h 12µM* and NS1 function inh -9%.
O=C(c1cc(Br)ccc1Cl)N1CCN(c2ncccn2)CC1 was read as VACV Venus inh 2%, VACV mCherry inh -16%, Pf growth 96h 3%, HCV inhibitor 9%, Pf growth 48h 1% and NS1 function inh -6%.
Screening FC(F)(F)c1cccc(NC(=S)NCc2ccccc2)c1 returned VACV Venus inh inconclusive, Pf growth 96h 3.3µM*, HCV inhibitor -11%, Pf growth 48h inconclusive and NS1 function inh -116%.
`COc1ccc(NS(=O)(=O)c2cc(NC(=O)c3ccco3)ccc2N2CCCC2)cc1` gave VACV Venus inh -7%, VACV mCherry inh -17%, Pf growth 96h inconclusive, HCV inhibitor 10µM*, Pf growth 48h inconclusive and NS1 function inh inconclusive.
For COc1ccc(Nc2nc(N)c(C(=O)c3ccc(F)cc3)s2)cc1 the results were VACV Venus inh inconclusive, VACV mCherry inh inconclusive, Pf growth 96h inconclusive, HCV inhibitor -27%, Pf growth 48h inconclusive and NS1 function inh -6%.
CCOC(=O)C1CCCN(C(=O)CSc2nc(C)cc(C)n2)C1 (configuration not stated) was read as VACV Venus inh -3%, VACV mCherry inh -9%, Pf growth 96h -4%, HCV inhibitor 2%, Pf growth 48h -8% and NS1 function inh 17%.
For COc1ccc(CCNC(=O)c2ccc(N(C)S(=O)(=O)c3ccc(C)cc3)cc2)cc1 the results were VACV Venus inh -27%, VACV mCherry inh inconclusive, Pf growth 96h 4%, HCV inhibitor 10µM* and Pf growth 48h inconclusive.
`COC(=O)[C@@]1(Cc2ccc(F)cc2)[C@H]2C(CC(=O)C(=O)N3CCCC3)C(=O)C[C@H]2CN1C(=O)c1ccccc1` (some centres not stated) gave VACV Venus inh -15% and VACV mCherry inh -10%.
Screening CC1CC(=O)Nc2ccccc2N1S(=O)(=O)c1ccc(Cl)cc1 (configuration not stated) returned Pf growth 96h 6%, HCV inhibitor 14%, Pf growth 48h -13% and NS1 function inh 4%.
`COC(=O)c1ccccc1NC(=O)C(C)Oc1ccccc1` (configuration not stated) gave VACV Venus inh -18%, VACV mCherry inh -29%, Pf growth 96h 1%, HCV inhibitor -14%, Pf growth 48h 7.4µM* and NS1 function inh -40%.
CCOC(=O)c1c(-c2ccc(C)s2)csc1N was read as Pf growth 96h inconclusive, HCV inhibitor -12%, Pf growth 48h -28% and NS1 function inh 11%.
For CCOc1ccc(N2C(=O)c3cccnc3C2Nc2ccc(C)c(C)c2)cc1 (configuration not stated) the results were Pf growth 96h 4.7µM*, HCV inhibitor -4% and NS1 function inh -1%.
For CN(CCN1CCc2ccccc2C1)Cc1nc(-c2ccc3c(c2)OCO3)no1 the results were VACV Venus inh -8%, VACV mCherry inh -13%, Pf growth 96h inconclusive, HCV inhibitor 19%, Pf growth 48h 17% and NS1 function inh -2%.
`CCOC(=O)c1c(CSc2ccccc2)n(C)c2cc(Br)c(OCC(O)CNC(CO)(CO)CO)cc12` (configuration not stated) gave VACV Venus inh inconclusive, VACV mCherry inh -25%, Pf growth 96h 13µM*, HCV inhibitor inconclusive, Pf growth 48h 12µM* and NS1 function inh 4%.
`CCNC(=O)N1CCC(n2nccc2NC(=O)CCCc2ccccc2)CC1` gave VACV Venus inh -6%, VACV mCherry inh inactive, Pf growth 96h 13µM*, Pf growth 48h 1% and NS1 function inh -2%.
Cc1ccc(-c2nn(-c3ccccc3)cc2CNCc2ccccc2)cc1 was read as VACV Venus inh inconclusive, VACV mCherry inh inconclusive, Pf growth 96h -13%, HCV inhibitor 11µM*, Pf growth 48h inconclusive and NS1 function inh -3%.
Cc1ccc(S(=O)(=O)Nc2cc(=O)[nH]c(SCC(=O)Nc3cccc(C(F)(F)F)c3)n2)cc1 was read as VACV Venus inh -30%, VACV mCherry inh inconclusive, Pf growth 96h -6%, HCV inhibitor 0%, Pf growth 48h 13% and NS1 function inh 1%.
Screening CC(=O)N1CCN(S(=O)(=O)c2cccc(C(=O)N(Cc3ccccc3)c3ccc(C)cc3)c2)CC1 returned VACV Venus inh -17%, VACV mCherry inh -20%, Pf growth 96h inconclusive, HCV inhibitor -3% and Pf growth 48h 5.9µM*.
Screening Cc1cc([N+](=O)[O-])ccc1N returned VACV Venus inh -14%, VACV mCherry inh -14%, Pf growth 96h 45%, HCV inhibitor 1% and Pf growth 48h 61%.
Cc1cc2cc(CN(CCN3CCOCC3)C(=O)Nc3ccccc3F)c(=O)[nH]c2cc1C was read as VACV Venus inh -11%, HCV inhibitor 4%, Pf growth 48h 9.3µM* and NS1 function inh -5%.
Cc1nnsc1C(=O)Nc1ccccc1 was read as VACV Venus inh -8%, VACV mCherry inh -9%, Pf growth 96h 10µM*, HCV inhibitor 25%, Pf growth 48h -5% and NS1 function inh 4%.
Screening CCn1c(Cc2cccn2C)nnc1SCC(=O)c1ccc(C)cc1 returned VACV Venus inh -18%, Pf growth 96h 15µM*, HCV inhibitor -14%, Pf growth 48h 13µM* and NS1 function inh -4%.
Cc1ccc(-c2nnn(CC(=O)N(CC(=O)NCc3ccccc3)c3cccc(C)c3C)n2)o1 was read as Pf growth 96h inconclusive, HCV inhibitor inconclusive, Pf growth 48h 15µM* and NS1 function inh -13%.
